In PubChem BioAssay AID492996 (Johns Hopkins Ion Channel Center, 2010):
Measured potencies and affinities stand elsewhere. Active and inactive are the calls of the source.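 The calls were made as follows: active = peak inhibition of the TRPC4 channel signal over 30% at some dose, with a fitted dose response curve; inactive = no inhibition or no dose response curve.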

Biological target: Short transient receptor potential channel 4 (Mus musculus) (UniProt Q9QUQ5)
Experiment: TRPC4 inhibition under acetylcholine activation, SAR follow-up, cell-based, acetylcholine stimulus, HEK293 TRPC4, Fluo-4 (AID 492996)
Conditions: HEK293 TRPC4 cells, ACh-evoked Fluo-4 calcium flux; series mostly up to 20 µM

Sequence of Short transient receptor potential channel 4 (Mus musculus) (Q9QUQ5 whole entry, looked up): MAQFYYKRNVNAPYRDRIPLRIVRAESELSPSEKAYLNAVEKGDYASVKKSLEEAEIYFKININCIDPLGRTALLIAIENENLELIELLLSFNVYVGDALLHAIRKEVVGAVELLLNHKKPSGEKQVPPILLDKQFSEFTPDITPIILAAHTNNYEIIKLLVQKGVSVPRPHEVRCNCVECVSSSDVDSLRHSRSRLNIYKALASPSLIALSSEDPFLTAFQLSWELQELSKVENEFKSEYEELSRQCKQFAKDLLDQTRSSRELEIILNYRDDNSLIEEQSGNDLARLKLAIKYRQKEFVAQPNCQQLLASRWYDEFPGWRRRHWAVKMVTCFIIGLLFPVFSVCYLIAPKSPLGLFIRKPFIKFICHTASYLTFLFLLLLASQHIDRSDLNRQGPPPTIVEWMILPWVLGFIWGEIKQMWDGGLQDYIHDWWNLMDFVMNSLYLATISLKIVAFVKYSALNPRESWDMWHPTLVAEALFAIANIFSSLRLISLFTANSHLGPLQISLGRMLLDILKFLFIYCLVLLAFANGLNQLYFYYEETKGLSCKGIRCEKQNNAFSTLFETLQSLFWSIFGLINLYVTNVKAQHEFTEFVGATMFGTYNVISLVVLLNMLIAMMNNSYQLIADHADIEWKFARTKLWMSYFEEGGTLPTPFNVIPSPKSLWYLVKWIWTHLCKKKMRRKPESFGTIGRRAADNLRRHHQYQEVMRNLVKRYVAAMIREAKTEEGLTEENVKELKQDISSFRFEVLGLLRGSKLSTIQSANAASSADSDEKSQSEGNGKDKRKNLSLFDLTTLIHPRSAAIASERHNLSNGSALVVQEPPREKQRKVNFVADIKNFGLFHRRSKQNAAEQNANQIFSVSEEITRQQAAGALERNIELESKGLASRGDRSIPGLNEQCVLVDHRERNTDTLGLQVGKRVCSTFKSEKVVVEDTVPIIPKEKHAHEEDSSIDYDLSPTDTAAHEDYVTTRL

outcome, inactive:
Cc1cc(N2CCC(N3CCOCC3)CC2)nc2ccccc12, Cc1cc(N2CCN(c3ncccn3)CC2)nc2ccccc12, Cc1cc(N2CCN(c3ccccc3C#N)CC2)nc2ccccc12, Cc1ccnc(N2CCCCCC2)n1, CCc1ccc2nc(N3CCCCCC3)cc(C)c2c1, Cc1cc(N2CC(C)CC(C)C2)nc2ccccc12 (stereo unspecified), COc1ccc(N2CCN(c3cc(C)c4ccccc4n3)CC2)cc1, COc1ccccc1N1CCN(c2cc(C)c3ccccc3n2)CC1, Cc1cc(N2CCCC(O)C2)nc2ccccc12 (stereo unspecified), Cc1cc(N2CCCCCC2)nc2ccc(F)cc12, Cc1ccc2nc(N3CCCCCC3)cc(C)c2c1, CCN(CC)c1cc(C)c2ccccc2n1, Cc1cc(N2CCOc3ccccc32)nc2ccccc12, Cc1cc(N2CCN(CC3CCCO3)CC2)nc2ccccc12 (stereo unspecified), Cc1ccnc(N2CCCCCC2)c1, Cc1cc(N(C)CCN(C)C)nc2ccccc12, Cc1cc(N2CCCCCC2)nc2c(C)cccc12, FC(F)(F)c1cc(N2CCCCCC2)nc2ccccc12, Cc1cc(N2CCOCC2)nc2ccccc12, COCCN(C)c1cc(C)c2ccccc2n1, c1ccc(-c2cc(N3CCCCCC3)nc3ccccc23)cc1
